Experimental findings from ChEMBL document CHEMBL3988442, “University of Dundee, Small-Polar-MMV Screening Library” (2021) are described below.

About 420 (0.61%) of roughly 69,000 compounds showed an effect of 50% or more. For the sample, strong results were picked, then their nearest neighbours and some compounds at random.

In the experiment the target is T1, Histidine--tRNA ligase (Leishmania infantum) (UniProt A4I591).
T1 sequence (whole entry): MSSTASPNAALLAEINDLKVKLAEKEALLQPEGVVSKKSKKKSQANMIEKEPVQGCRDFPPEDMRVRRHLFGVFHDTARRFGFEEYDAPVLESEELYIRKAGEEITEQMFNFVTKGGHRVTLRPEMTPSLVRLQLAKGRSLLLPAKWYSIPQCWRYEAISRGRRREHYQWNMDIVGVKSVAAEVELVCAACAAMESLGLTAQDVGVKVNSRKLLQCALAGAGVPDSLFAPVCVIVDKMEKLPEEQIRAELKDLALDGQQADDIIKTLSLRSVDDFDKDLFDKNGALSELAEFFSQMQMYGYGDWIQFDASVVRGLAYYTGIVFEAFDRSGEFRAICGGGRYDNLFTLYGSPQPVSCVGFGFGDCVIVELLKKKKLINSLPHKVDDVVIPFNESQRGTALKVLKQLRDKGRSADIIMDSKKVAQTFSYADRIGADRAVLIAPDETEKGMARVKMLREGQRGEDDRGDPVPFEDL
The experiment in a line: Leishmania infantum Histidine tRNA synthetase (LdHisRS). The format is functional. More on the design: scale not given: in the data most compounds retested in dose-response had high values. The following applies: 30 µM.
On to `CSc1ccccc1CN1C[C@@H]2CC[C@H](C1)N(CC1CC1)C2=O`, for which the Percent Effect is 21.6%.

For the molecule `CC(C)(C)C(=O)N1CCC(COCc2ccccc2)C1` (stereo unspecified), the Percent Effect worked out at 8%.

For the molecule `c1ccc(Oc2nccc3occc23)c(CN2CCCCC2)c1`, the Percent Effect amounted to 23.7%.

For `O=C(Cc1cccc(F)c1)N1C[C@H]2CN(Cc3ccccn3)C[C@H]2C1`, the Percent Effect stood at 15.4%.

As for `COc1ncc(-c2cc(-c3ccn(C)c3)nc(N)c2C#N)cn1`, the Percent Effect turned out to be 35.4%.

Regarding `Cn1nc2c(cc1=O)CN(Cc1nc(C3CC3)no1)CC2`, the Percent Effect stood at 102%.

For the molecule `O=C(CC1CC1)N[C@@H]1CN(Cc2ccco2)C[C@@H]2CCCO[C@@H]21`, the Percent Effect worked out at 17.1%.

Regarding `Cc1nnc([C@]23COC[C@H]2CN(Cc2cnn(C)c2)C3)o1`, the Percent Effect was 27.4%.

Regarding `COCCN1CCCn2cnc(CNC(=O)N(C)C)c2C1`, the Percent Effect was 9.4%.

As for `O=C(O)[C@]12CCCN(Cc3cccs3)C[C@H]1CN(c1ncccn1)C2`, the Percent Effect is 22.2%.

On to `O=C(CO)N1CCC(F)(F)C2(CCN(c3ccccc3)C2)C1` (stereo unspecified), for which the Percent Effect turned out to be 23.1%.

On to `COCCN1C[C@H]2CC[C@@H]1CN(C(=O)CCc1n[nH]c(C)c1C)C2`, for which the Percent Effect is 13.9%.

For the molecule `CCc1c(C(=O)N2CCN(C)[C@@H]3CS(=O)(=O)C[C@@H]32)[nH]c2ccccc12`, the Percent Effect is 11%.

For `Cc1occc1CN(C)C(=O)Nc1ccc(=O)n(C)c1`, the Percent Effect came to 102%.

Turning to `CN(C)CCO[C@H]1CN(C(=O)c2ccc3c(c2)OCO3)[C@@H]2COC[C@H]12`, the Percent Effect was 13.7%.

Take `Cn1nc2c(cc1=O)CN(Cc1nc(-c3ccco3)no1)CC2`: the Percent Effect is 91.4%.

Consider `COc1ccc(CN2C[C@@H]3COC[C@H](N4CCN(C)CC4)[C@@H]3C2)cc1`, for which the Percent Effect turned out to be 1%.

Turning to `Cn1nc2c(cc1=O)CN(Cc1nnc(-c3ccco3)o1)CC2`, the Percent Effect is 76.6%.

Turning to `Cn1cccc1C(=O)N1CC[C@H]2[C@@H]1CCC(=O)N2CC1CC1`, the Percent Effect is 21.1%.

On to `CCS(=O)(=O)N1CCO[C@H]2[C@H](Oc3ncccc3F)CC[C@@H]21`, for which the Percent Effect was found to be 8.22%.

In the case of `c1csc(C2(NCc3csc(C4CC4)n3)CCCC2)n1`, the Percent Effect was 51.6%.

`CCCn1nc2c(cc1=O)CN(CC1CCCCO1)CC2` (stereo unspecified): the Percent Effect is 79.5%.

Turning to `Cc1cc(=O)n(C)cc1NC(=O)Cc1cccc(F)c1`, the Percent Effect was 68.5%.

Regarding `COCc1nc2cc(NCc3csc(C)n3)ccc2o1`, the Percent Effect was determined as 29.5%.

On to `Cc1nccc(-c2cccc(NCC(=O)N3CCNC(=O)C3)c2)n1`, for which the Percent Effect turned out to be 14.9%.

For `COCCn1ccc(NC(=O)Nc2ccccn2)n1`, the Percent Effect is 13.2%.

Consider `CCOCCN1CCc2cncnc2C1`, for which the Percent Effect is 32.3%.

In the case of `Cc1cncc(C(=O)N2C[C@@H]3CN(S(C)(=O)=O)CCO[C@@H]3C2)c1`, the Percent Effect came to 15.1%.

In the case of `Cc1ncc(CN2Cc3ccccc3O[C@]3(CC[C@H](CO)CC3)C2)cn1`, the Percent Effect was 11.1%.

`CCOc1cccc(C2CC(=O)NCc3nc(N4CCCC4)sc32)c1` (stereo unspecified): the Percent Effect was 24.7%.

With `CN(C)C(=O)[C@H]1C[C@@H]2CCN(C3CCOCC3)C[C@@H]2O1`, the Percent Effect was determined as 11.1%.
